Hits are enriched below; roughly 5.4% of the tested compounds scored in any of these assays.
FMDV inh: blocks foot and mouth disease virus. FMDV antiviral cell-based qHTS. Potency, µM (highest dose often 57.9 µM), without a hit: top-dose activity change, negative = inhibition, actives largely listed as inhibitors. 410,000 tested, 1.2% active. AID 1159524; calls by dose curve; tested in HEK293T cells; also: read-out not given here; nearly all actives have a fitted effect of over 45% in size
Vaccinia mCherry: vaccinia inhibition (mCherry reporter). Vaccinia virus mCherry reporter infection, fluorescence. 310,000 tested, 0.63% active. Potency, µM (highest dose often 36.5 µM), for the others: at the top dose activity change, negative = inhibition, usual class: inhibitors. AID 720579; calls by dose curve; tested in A549 cells; also: nearly all actives have a fitted effect of over 35% in size
Lassa entry inh: Lassa virus entry inhibition. Lassa virus pseudotype entry inhibition, cell reporter. 300,000 tested, 1.2% active. Potency, µM (series often up to 37.9 µM), for inactives: at the top dose activity change, negative = inhibition, hits mostly inhibitors; calls by dose curve; tested in HEK293 cells; also: nearly all actives have a fitted effect of over 50% in size
MARV entry inh: inhibitors of Marburg virus binding or cell entry; Marburg virus pseudotyped entry inhibition, cell reporter; Potency, µM (doses to about 37.8 µM), inactives show at the top dose activity change, negative = inhibition, actives largely listed as inhibitors; 300,000 tested, 1.8% active; AID 540276; calls by dose curve; tested in HEK293 cells
VACV Venus inh: vaccinia inhibition (Venus reporter); Vaccinia virus Venus reporter expression, fluorescence; Potency, µM (top dose mostly 36.5 µM), inactives show at the highest dose activity change, negative = inhibition, actives largely listed as inhibitors; 330,000 tested, 0.46% active; calls by dose curve; tested in A549 cells; also: nearly all actives have a fitted effect of over 30% in size
Sm TGR block: inhibitors of Schistosoma mansoni thioredoxin glutathione reductase. Potency, µM (titrated, usually from 114 µM), for inactives: at the top dose activity change, negative = inhibition, hits mostly inhibitors. AID 485364. Q962Y6. 360,000 tested, 3% active. purified TGR, DTNB reduction, TNB absorbance 405 nm; active = well fitted inhibition curve with a large enough effect; inconclusive = small, poorly fitted or top-dose-only effect; inactive = no such curve, though single readings can be large or run the other way; also: nearly all actives have a fitted effect of over 60% in size
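First, TGR (20 nM dispensed) and NADPH were mixed with compound. Second, a 15 min room-temperature incubation followed. Third, further NADPH and then DTNB were added to start the reaction. Finally, TNB absorbance was monitored kinetically.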
Starred values were filed as active, the others as inactive; i = inactive; ? = inconclusive; · = no result shown; [ ] = remark or other dose. % is scaled to controls: 0 for no effect and ±100 for the full control effect; potency is read from the fitted curve at half-maximal effect.

SMILES | FMDV inh | Vaccinia mCherry | Lassa entry inh | MARV entry inh | VACV Venus inh | Sm TGR block
COc1cc(Nc2c3c(nc4ccccc24)CCCC3)cc(OC)c1OC | -10% | ? | -19%[46.1 µM] | 4.5µM* | ? | 3%
CC(C)n1c(O)c(C2c3cc(Cl)ccc3Oc3[nH]c(=O)n(C(C)C)c(=O)c32)c(=O)[nH]c1=O (configuration not stated) | 3.5µM* | -26%[7.34 µM] | ? | ? | -7%[7.34 µM] | -35%
Clc1ccc(-c2nn3c(C4COc5ccccc5O4)nnc3s2)cc1 (configuration not stated) | 19% | · | 6.5µM* | 4% | · | -3%
Cc1cc(N2CCN(C(=O)c3ccco3)CC2)n2nc(-c3cccc(Cl)c3)cc2n1 | ? | · | 26µM* | 16µM* | · | -33%
CCOC(=O)N1CCC(NC(=O)CS(=O)(=O)Cc2nc(-c3ccc(OC)cc3)oc2C)CC1 | -17% | · | · | · | · | ?
O=[N+]([O-])c1ccc(Oc2cccnc2)c([N+](=O)[O-])c1 | 32µM* | -3% | ? | 7.9µM* | ? | ·
COc1ccc(Nc2oc(COc3ccc(C)cc3)nc2C#N)cc1 | -29% | · | -27% | -29% | · | 2%
O=C(Nc1nnc(-c2ccncc2)o1)c1ccc(Br)s1 | 84% | -2% | ? | 8.9µM* | -21% | ?
COc1cc2c(cc1OC)[C@@H]1CC(=O)[C@@H](CC(C)C)CN1CC2 | 8% | · | · | · | · | ·
CCc1ccccc1Nc1nn2c(=O)c3ccc(C(=O)NCc4cccs4)cc3nc2s1 | -2% | ? | -29%[46.1 µM] | · | -24% | -3%
COc1ccc(/C=C2/C(=O)N(Cc3ccco3)C(=O)N(C(C)C)C2=O)cc1 | 11% | i | 12% | -7% | -10% | -2%
Cc1ccccc1-c1oc(C)c(C)[n+]1[O-] | 1% | -5% | 1% | -1% | -12% | 25µM*
COc1ccc2[nH]c(=O)c(CN(C3CCCCC3)C(c3nnnn3Cc3ccco3)C(C)C)cc2c1 (configuration not stated) | 10% | -5% | -25% | ? | 9% | 13µM*
COc1ccc(CCN(C)CCC(=O)Nc2cc(C)ccc2C)cc1OC | 0% | · | -5% | -28% | -13% | 30%
CCCCN(C)CCCNC(=O)c1cn(CC)c2ccc(S(=O)(=O)N3CCc4ccccc4C3)cc2c1=O | -17% | -10% | -13% | 5.6µM* | -11% | -9%
Cc1cc(N2CCCC2)c(F)cc1/C=C\[N+](=O)[O-] | 22µM* | -22% | ? | -11%[46.1 µM] | -15% | -25%
Cc1ccc(C(=O)Nc2ccc(N3CCCCC3)cc2)cc1 | 0% | · | · | · | · | ·
Cc1cccc(-n2c(-c3ccco3)nc3ccccc3c2=O)c1C | -28% | i | 5%[46.1 µM] | ? | -12% | -35%
O=C1CC(c2cccc(Cl)c2Cl)c2cc3c(cc2N1)OCCO3 (configuration not stated) | ? | -25% | -6%[46.1 µM] | ? | -23% | -1%
COc1ccc(Cc2noc(CN3CCC(c4ccncc4)CC3)n2)cc1OC | ? | · | · | · | · | -7%
CC(OC(=O)CSCC(=O)Nc1ccc(Cl)cc1)C(=O)N(C)Cc1ccccc1 (configuration not stated) | -29% | -9% | 8% | ? | -2% | ·
O=C(CCl)c1ccc2c(c1)CCCC2 | · | -17% | · | · | -23% | ·
Cc1cc(-c2ccnc(-n3ncc(C(=O)NCC4CCCN(C)C4)c3C3CC3)n2)c(C)s1 (configuration not stated) | -3% | -6% | · | · | -2% | ·
CCN(CC)C(=O)CSc1nc(N)c(C(=O)Nc2ccc(OC)cc2)s1 | -7% | 13µM* | -4% | 1% | ? | 0%
O=c1c2cc(NC(=S)N3CCCC3)ccc2nc2n1CCCCC2 | 22% | -14% | 1%[46.1 µM] | -12%[46.1 µM] | -12% | 9%
SMILES | FMDV inh | Vaccinia mCherry | Lassa entry inh | MARV entry inh | VACV Venus inh | Sm TGR block
CC(=O)c1cccc(NC(=O)c2nc3ccccc3n(C)c2=O)c1 | 26% | 14% | 2%[46.1 µM] | ? | 19% | -4%
O=C(OCCC12CC3CC(CC(C3)C1)C2)c1ccc(NCc2cc(O)ccc2O)cc1 | ? | -22% | 1.3µM* | 1.8µM* | ? | ·
Cc1c(O)c2c3c(cccc3c1O)C(=O)N(c1ccccc1)C2=O | 22µM* | -27% | -17% | -38% | 12% | -6%
COc1ccc(-c2c3c(=O)n(C)c(=O)n(C)c3cn2-c2ccccc2)cc1 | -6% | · | -11% | -24% | -14% | -16%
Cc1ccc(S(=O)(=O)N(C)C)cc1NC(=O)Nc1ccccc1F | -9% | i | 8%[46.1 µM] | -23%[46.1 µM] | -18% | 13%
c1ccc(Nc2nc(NCC3CCCO3)c3ccccc3n2)cc1 (configuration not stated) | 28µM* | ? | ? | ? | -25% | -24%
CCOc1ccccc1NC(=O)C1C2C=CC(O2)C1C(=O)O (configuration not stated) | 11% | i | 2% | 13% | -6% | 20µM*
O=[N+]([O-])c1ccccc1-c1ccc(/C=N/n2cnnc2)o1 | 2% | -18% | 19%[14.3 µM] | ? | -5% | -7%
COc1ccc(C2CC(c3ccc(OC)cc3)n3nc(NC(=O)c4cccs4)nc3N2)cc1 (configuration not stated) | -10% | -14% | ? | ? | -21% | 6%
Cc1cc(/C=C2\C(=O)NC(=O)N(c3ccc(Cl)cc3)C2=O)c(C)n1-c1cccc(C(=O)O)c1 | -2% | · | · | · | · | 7.1µM*
O=C(CCN1C(=O)/C(=C/c2ccccc2)SC1=S)NC1CCS(=O)(=O)C1 (configuration not stated) | -3% | -8% | 10%[46.1 µM] | 3%[46.1 µM] | -6% | 2%
O=C(c1ccco1)N1CCC[C@@]2(CCN(C(c3ccccc3)c3ccccc3)C2)C1 | 7% | · | · | · | · | ·
CCN(CC(=O)Nc1c(F)cccc1F)C(=O)c1ccc(N2CCOCC2)c([N+](=O)[O-])c1 | ? | -16% | -8% | ? | -3% | 45µM*
CCc1ccc(S(=O)(=O)ON2C(=O)c3ccccc3C2=O)cc1 | 0% | -2% | 3% | 21%[14.2 µM] | 1% | 1.4µM*
COc1ccccc1NC(=S)NCc1ccco1 | 20% | · | 6% | 29% | 12% | 35µM*
COc1cc2c(cc1OC)C(c1cc(OC)c(OC)cc1[N+](=O)[O-])N(C(C)=O)CC2 (configuration not stated) | -2% | i | · | · | -7% | 89µM*

Screening results as filed in PubChem.
